Values joined by “and” are separate entries in the source; they are usually repeats but may differ in a detail not shown here. Identical values can stand only once. A structure can be active in one record and inactive in another. Active and inactive are the calls of the source. The calls were made as follows: active = hit-call score of the fitted dose curve at least 0.9, where 1 is the maximum; inactive = score below 0.9.

Usually AC50 stands for the midpoint of the concentration-response curve, whichever way the signal moves.

Read-out in test [1]: Intercellular Adhesion Molecule 1 (ICAM1), ICAM1 (gene 3383)
Briefly: BSK_hDFCGF_ICAM1: BioMAP Diversity Plus: hDFCGF Assay for Intercellular Adhesion Molecule 1 (ICAM1) Biomarker Activity (AID 2284287). The following applies: primary human foreskin fibroblasts. The method in brief: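 ICAM-1 ELISA readout 24 h after dosing, DMSO as baseline, in human dermal foreskin fibroblast cultures. Cytotoxicity checked in parallel wells by SRB staining (0.1% SRB, 10% TCA fixation, 560 nm).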

Read-out in test [2]: CD40, CD40 (gene 958)
Briefly: BSK_IMphg_CD40: BioMAP Diversity Plus: IMphg Assay for CD40 Biomarker Activity (AID 2284288). The following applies: primary human endothelial cells with macrophages. The method in brief:
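ELISA read-out of cell-surface CD40 at 24 h in human venular endothelial cell/macrophage co-cultures. Activity fitted in the positive direction against DMSO; parallel SRB staining (560 nm) gauges overt cytotoxicity.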

Read-out in test [3]: TIMP metallopeptidase inhibitor 2 (TIMP2), TIMP2 (gene 7077)
In words: BSK_hDFCGF_TIMP2: BioMAP Diversity Plus: hDFCGF Assay for TIMP metallopeptidase inhibitor 2 (TIMP2) Biomarker Activity (AID 2284289). To be noted: primary human foreskin fibroblasts. An outline of the steps: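 Primary human foreskin fibroblasts in the hDFCGF system, dosed for 24 h; TIMP-2 level measured by ELISA, fitted in the positive direction against DMSO; cytotoxicity checked in parallel by sulforhodamine B total protein staining.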

Read-out in test [4]: Interleukin-1 alpha (IL1a), IL1A (gene 3552)
In words: BSK_IMphg_IL1a: BioMAP Diversity Plus: IMphg Assay for Interleukin-1 alpha (IL1a) Biomarker Activity (AID 2284290). To be noted: primary human endothelial cells with macrophages. The method in brief: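 IL-1α is quantified by ELISA at 24 h in the endothelial/macrophage IMphg co-culture, with gain of signal fitted relative to DMSO. Parallel SRB total-protein staining flags overt toxicity.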

Read-out in test [5]: E-selectin (Homo sapiens) (UniProt P16581)
In words: BSK_IMphg_ESelectin: BioMAP Diversity Plus: IMphg Assay for Eselectin Biomarker Activity (AID 2284291). The following applies: primary human endothelial cells with macrophages. An outline of the steps: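 Analysed against DMSO baseline in the positive fitting direction, this endpoint is an ELISA read of E-selectin. It comes from human venular endothelial cells co-cultured with macrophages, sampled 24 h post-dose.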

Test [6] in a line: BSK_IMphg_SRB: Viability Assessment in the BioMAP Diversity Plus: IMphg Assay (AID 2284292).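 Also: measured one day after compound addition.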 To be noted: primary human endothelial cells with macrophages. An outline of the steps:
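SRB viability endpoint: cultures of human endothelial cells plus macrophages fixed with 10% TCA, stained with 0.1% SRB, read at 560 nm 24 h post-dosing. Only gain-of-signal fitted, relative to DMSO.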

Read-out in test [7]: Macrophage colony-stimulating factor (MCSF), CSF1 (gene 1435)
Briefly: BSK_IMphg_MCSF: BioMAP Diversity Plus: IMphg Assay for Macrophage colony-stimulating factor (MCSF) Biomarker Activity (AID 2284293). The following applies: primary human endothelial cells with macrophages. The method in brief:
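M-CSF was measured by ELISA in human venular endothelial cell/macrophage co-cultures dosed for 24 hours. Sulforhodamine B staining of parallel cultures assessed cytotoxicity; data fitted against DMSO baseline.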

Read-out in test [8]: Interleukin-10 (IL10), IL10 (gene 3586)
In words: BSK_IMphg_IL10: BioMAP Diversity Plus: IMphg Assay for Interleukin-10 (IL10) Biomarker Activity (AID 2284294). To be noted: primary human endothelial cells with macrophages. The method in brief:
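IL-10 read by ELISA after 24 h chemical exposure of primary human venular endothelial cell/macrophage cocultures, with DMSO as baseline. Parallel SRB staining (560 nm) gauged overt cytotoxicity.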

Test [9] is described as follows: BSK_IMphg_SRB.Mphg: Macrophage Viability Assessment in the BioMAP Diversity Plus: IMphg Assay (AID 2284295). To be noted: primary human endothelial cells with macrophages. The method in brief: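 Cytotoxicity read-out: parallel cultures fixed with 10% TCA, stained with 0.1% sulforhodamine B, read at 560 nm. System combines venular endothelium and macrophages; sampled 24 h post-dosing, fitted positively relative to DMSO control.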

Read-out in test [10]: Thrombomodulin, THBD (gene 7056)
Briefly: BSK_LPS_Thrombomodulin: BioMAP Diversity Plus: LPS Assay for Thrombomodulin Biomarker Activity (AID 2284296). To be noted: primary human HUVEC with PBMC. The method in brief: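 Thrombomodulin on the surface of LPS-activated endothelial/PBMC co-cultures was quantified by ELISA at 24 hours post-dosing, with DMSO as baseline. Parallel SRB total-protein staining flagged overt cytotoxicity.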

Chain of E-selectin (Homo sapiens) (P16581 whole entry, looked up): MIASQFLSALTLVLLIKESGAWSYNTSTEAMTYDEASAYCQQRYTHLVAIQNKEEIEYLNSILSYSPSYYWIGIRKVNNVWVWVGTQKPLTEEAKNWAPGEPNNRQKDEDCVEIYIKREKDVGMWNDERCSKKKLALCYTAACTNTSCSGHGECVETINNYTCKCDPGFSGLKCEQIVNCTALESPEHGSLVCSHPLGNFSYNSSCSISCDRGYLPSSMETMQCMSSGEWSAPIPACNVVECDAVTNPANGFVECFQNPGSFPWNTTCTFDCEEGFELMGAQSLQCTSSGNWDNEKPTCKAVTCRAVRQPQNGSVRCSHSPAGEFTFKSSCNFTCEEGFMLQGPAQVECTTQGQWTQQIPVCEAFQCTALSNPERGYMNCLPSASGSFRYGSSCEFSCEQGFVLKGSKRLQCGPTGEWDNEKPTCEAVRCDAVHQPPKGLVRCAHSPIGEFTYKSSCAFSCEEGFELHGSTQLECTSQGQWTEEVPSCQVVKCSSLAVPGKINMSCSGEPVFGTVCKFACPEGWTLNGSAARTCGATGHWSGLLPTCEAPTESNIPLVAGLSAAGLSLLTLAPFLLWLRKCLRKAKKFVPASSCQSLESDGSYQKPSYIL

On to `O=C(O)C(F)(OC(F)(F)C(F)(OC(F)(F)C(F)(OC(F)(F)C(F)(F)C(F)(F)F)C(F)(F)F)C(F)(F)F)C(F)(F)F` (stereo not given), for which the result in test [1], in [2], in [3], in [4], in test [5] and in [6] was inactive. For the same molecule, the result in test [7], in test [8], in test [9] and in [10] was inactive.
Take `O=C(O)C(F)(F)C(F)(F)C(F)(F)C(F)(F)C(F)(F)C(F)(F)C(F)(F)C(F)(F)C(F)(F)C(F)F`: the AC50 in [1] was 14.5 µM (active); in test [6], 55.7 µM (active) and 50.4 µM (active); in test [8] it was 47.3 µM (active) and 45 µM (active); in [9], 49 µM (active) and 22.5 µM (active); in test [10] it was 55 µM (active) and 12.4 µM (active). The result in test [1], in [2], in [3], in test [4], in [5] and in [7] was inactive.
Consider `OCC(F)(F)C(F)(F)C(F)(F)C(F)(F)C(F)(F)C(F)F`, for which the outcome in [1], in [2], in test [3], in test [4], in test [5] and in test [6] was inactive. Also, the outcome in test [7], in test [8], in [9] and in test [10] was inactive. For the same molecule, the results for the AC50 in [2], in test [4] and in test [9] were 1.79 µM (active), 23.4 µM (active) and 596 nM (active), respectively.
For `N=C(N)C(F)(F)C(F)(F)C(F)(F)C(F)(F)C(F)(F)C(F)(F)C(F)(F)F`, the AC50 is 30 µM (active) in test [1], 30 µM (active) in test [3] and 48.7 µM (active) in test [10]. Besides, the result in [1], in [2], in [3], in [4], in [5] and in test [6] was inactive. Further, the outcome in test [7], in [8], in [9] and in [10] was inactive.
Take `COC(=O)CCC(F)(F)C(F)(F)C(F)(F)C(F)(F)F`: the result in test [1], in [2], in test [3], in [4], in [5] and in [6] was inactive. In addition, the result in [7], in test [8], in [9] and in [10] was inactive. Besides, in [8], the AC50 is 7.74 µM (active).
As to `OCCCC(F)(F)C(F)(F)C(F)(F)C(F)(F)C(F)(F)C(F)(F)C(F)(F)F`, the AC50 was 18.3 µM (active) and 20.1 µM (active) in [1]; 42.5 µM (active) and 53 µM (active) in test [2]; 14.4 µM (active) and 16.8 µM (active) in [3]; 45.4 µM (active) in [5]; 51.8 µM (active) and 47.2 µM (active) in [6]; 45.8 µM (active) in test [7]. Moreover, the AC50 in test [8] was 54.9 µM (active); in test [9], 46300 nM (active); in test [10] it was 49.4 µM (active) and 45.6 µM (active). Also, the outcome in test [4], in [5], in test [7], in test [8] and in [9] was inactive.
In the case of `O=C(O)C(F)(F)C(F)(F)C(F)(F)F`, the result in [1], in test [2], in [3], in [4], in test [5] and in test [6] was inactive. Moreover, the result in [7], in test [8], in test [9] and in [10] was inactive. Moreover, the AC50 in test [2] was 0.319 µM (active).
On to `O=C(O)C(F)(F)C(F)(F)C(F)F`, for which the result in test [1], in test [2], in test [3], in test [4], in [5] and in test [6] was inactive. Besides, the outcome in test [7], in [8], in [9] and in test [10] was inactive.
For the molecule `O=C(O)C(F)(F)C(F)(F)C(F)(F)C(F)(F)C(F)(F)C(F)(F)C(F)(F)C(F)(F)Cl`, the AC50 in test [1] is 14.1 µM (active) and 8.21 µM (active); in test [2] it was 44.5 µM (active) and 46.5 µM (active); in [3] it was 6.54 µM (active); in test [6], 56.6 µM (active) and 47.9 µM (active); in test [8] it was 45.8 µM (active) and 45.3 µM (active); in test [9], 44400 nM (active). In addition, the concentration at half-maximal activity (AC50) in [10] is 30 µM (active) and 27.2 µM (active). The outcome in test [3], in test [4], in test [5], in test [7] and in test [9] was inactive.
In the case of `C=CC(=O)OCC(F)(F)C(F)(F)C(F)(F)C(F)(F)COC(=O)C=C`, the AC50 in test [1] was 10.6 µM (active) and 10.3 µM (active); in test [2] it was 18.8 µM (active) and 25 µM (active); in [3] it was 12.4 µM (active) and 12.7 µM (active); in [4], 30 µM (active); in test [5], 25.1 µM (active) and 31.3 µM (active); in test [8], 24.4 µM (active) and 33.7 µM (active). The AC50 in [9] was 21.5 µM (active) and 51.8 µM (active); in test [10] it was 51.4 µM (active). The result in test [4], in test [6], in [7] and in test [10] was inactive.
Consider `C=C(C)C(=O)OCC(F)(F)C(F)(F)C(F)(F)C(F)(F)C(F)(F)C(F)(F)C(F)(F)F`, for which the result in [1], in test [2], in test [3], in [4], in test [5] and in [6] was inactive. Also, the outcome in test [7], in test [8], in [9] and in [10] was inactive. Further, the AC50 was 3.33 µM (active) in [8] and 24.8 nM (active) in [9].
As to `O=S(=O)(O)C(F)(F)C(F)(F)C(F)(F)C(F)(F)C(F)(F)C(F)(F)C(F)(F)F`, the outcome in test [1], in test [2], in test [3], in test [4], in test [5] and in test [6] was inactive. Also, the result in test [7], in [8], in test [9] and in test [10] was inactive. Further, the AC50 in test [8] was 13.3 µM (active).

For the origin of these results see PubChem BioAssay (EPA / NIEHS).
